aSyn UTR act – Activators via SNCA 5'UTR binding, MLPCN; alpha-synuclein 5'UTR reporter, activators screen; activity score, % (tested at 7.5 µM), hits read low; AID 1814; hit rate 7.1% among 300,000; in the data active = activity score below about -60%
Numbers stand for hits. The list is a sample of the results.

For CC(C)(C)C(=O)Nc1nc2c(s1)CN(Cc1ccccc1)CC2 the results were aSyn UTR act -92.
`COc1ccccc1NC(=O)c1cnc(Nc2ccccc2OC)c2ccccc12` gave aSyn UTR act inactive.
For CC1CCN(C(=O)c2ccc3ccccc3c2)CC1 the results were aSyn UTR act -152.
Screening O=C(Nc1ccc(F)cc1F)c1ccc2nc(N3CCOCC3)sc2c1 returned aSyn UTR act -62.
O=C(CCCCl)Nc1nc(-c2ccc3c(c2)OCCO3)cs1 was read as aSyn UTR act -117.
Cc1ccccc1NC(=O)Nc1ccc2c(c1)CCC2 was read as aSyn UTR act -141.
Screening Cc1ccccc1C(=O)c1cccn1CC(=O)NCc1ccccc1Cl returned aSyn UTR act -99.6.
Screening O=C(Nc1ccccn1)c1cc2ccccc2cc1O returned aSyn UTR act -104.
For Cc1ccc(-c2csc(NC(=O)c3ccccc3F)c2C(=O)O)cc1 the results were aSyn UTR act -102.
O=C(Nc1cccnc1)Nc1ccccc1Cl was read as aSyn UTR act -72.
`CN(C)c1ccc(/C=N/n2ncc3ccccc32)cc1` gave aSyn UTR act -290.0.
`c1ccc2[nH]c(-c3cscn3)nc2c1` gave aSyn UTR act -99.
Oc1c(CN2CCOCC2)cc(COCc2ccccc2)c2cccnc12 was read as aSyn UTR act inactive.
For O=C(CCC1CCCC1)Nc1ccc(C(=O)NCc2cccnc2)cc1 the results were aSyn UTR act inactive.
`Cc1ccc(NC(=S)NNC(=O)c2nn(C)cc2Cl)cc1` gave aSyn UTR act -90.
Cc1ccc2oc(-c3cccc(NC(=O)Cn4cnc5c(=O)n(C)c(=O)n(C)c54)c3)nc2c1 was read as aSyn UTR act -119.
Nc1ccccc1C#Cc1ccc2[nH]ccc2c1 was read as aSyn UTR act -174.
Screening COc1cc(C2CC(=O)Nc3n[nH]c(-c4ccccc4)c32)cc(OC)c1OC (stereo not drawn) returned aSyn UTR act -120.
For Cc1oc2cc(O)ccc2c(=O)c1-c1cnn(-c2ccccc2)c1 the results were aSyn UTR act -77.
Screening O=C(N/N=C\c1c(O)ccc2ccccc12)c1ccc(Cn2cccn2)o1 returned aSyn UTR act inactive.
Screening COc1ccc(-c2csc(=NCCO)n2-c2ccccc2)cc1 returned aSyn UTR act -99.
Cc1cc(C)c(C#N)c(SCC(=O)Nc2ccc3c(c2)OCO3)n1 was read as aSyn UTR act -145.
For COc1cccc(-c2cc(C(=O)Nc3ccc4c(c3)OCO4)no2)c1 the results were aSyn UTR act -66.
Screening CCc1ccc(C(=O)COC(=O)c2n[nH]c3ccccc23)cc1 returned aSyn UTR act -129.
For COc1cn(-c2ccccc2)nc1C(=O)Nc1ccccc1 the results were aSyn UTR act -66.
`O=C(/C=C/Sc1ccc(C(F)(F)F)cn1)c1ccccc1` gave aSyn UTR act -72.4.
`COc1cc(SC)ccc1C(=O)NCCOc1ccc(F)cc1` gave aSyn UTR act -150.
Screening Cc1ccc(-c2nc(C=Nc3ccc(O)cc3)c(O)o2)cc1 returned aSyn UTR act -95.
Screening CSc1cccc(NC(=O)/C=C/c2ccco2)c1 returned aSyn UTR act -178.
Screening Clc1ccc(OCc2nnc(-c3ccccc3Br)o2)c(Cl)c1 returned aSyn UTR act -144.1.
Screening CC(C)(C)OC(=O)N/N=C/c1c[nH]c2ccccc12 returned aSyn UTR act -140.
For COCC1CCN(C(=O)c2cc(COc3ccccc3SC)on2)C1 (stereo not drawn) the results were aSyn UTR act -79.2.
`Fc1ccc(N/N=C/C=C/c2ccccc2)c(F)c1` gave aSyn UTR act -159.
For COc1ccc(C(=O)Oc2ccc3oc(=O)sc3c2)cc1 the results were aSyn UTR act -89.
`Cc1cccc(C(=O)N2CCCC(c3nc(-c4ccc(C)o4)no3)C2)c1` (stereo not drawn) gave aSyn UTR act -145.0.
`CCC1SC(=NC(=O)c2ccc(Cl)c(Cl)c2)NC1=O` (stereo not drawn) gave aSyn UTR act -75.5.
For COC(=O)CCC(=O)c1oc2ccc(OC)cc2c1N the results were aSyn UTR act -62.
For CC(=O)C1=C(C)OC(N)=C(C#N)C1c1cc([N+](=O)[O-])ccc1Cl (stereo not drawn) the results were aSyn UTR act -69.
`COc1ccc(-c2cc(C(=O)Nc3cccc(Cl)c3)no2)cc1` gave aSyn UTR act -266.
For O=C(NCCC1=CCCCC1)c1ccc([N+](=O)[O-])cc1 the results were aSyn UTR act -147.
`CC(=O)c1ccc(Nc2ccc(-c3ccccc3C)nn2)cc1` gave aSyn UTR act -148.
For Cc1cccc(-c2nnc(-c3ccccc3)o2)c1 the results were aSyn UTR act -127.
`CCn1cc(Br)c(C(=O)Nc2ccc(Cl)c(Cl)c2)n1` gave aSyn UTR act -151.3.
O=C(Nc1nc2ccsc2c(=O)s1)c1ccc(F)cc1Cl was read as aSyn UTR act -117.
O=C(Nc1ccccc1Cl)c1cccc(COc2cc(Cl)ccc2Cl)c1 was read as aSyn UTR act -120.
